# PubChem BioAssay AID590 (National Center for Advancing Translational Sciences (NCATS), 2007)
# The campaign covered roughly 59,000 compounds. About 6,500 (11%) were called active. About 15% were inconclusive and are not listed. Rule as the data show it: active = max dye-equivalent concentration above about 10 nM; inconclusive = mostly about 1.1 nM to 9.6 nM; inactive = weaker than that. Many of the other results were omitted from the sample, so actives are more common in it than they were.
# Assay: qHTS Assay for Spectroscopic Profiling in A350 Spectral Region
# Details: Compound autofluorescence, 340/450 nm, Alexa 350 dye-equivalents; active compounds read high
row,Compound,max dye-equivalent concentration
1,COc1ccc(NC(=O)c2c(C)oc3c2CCCC3)cc1,inactive
2,CN(Cc1ccccc1)c1nc2c(c(=O)[nH]c(=O)n2C)n1CCSc1nc2ccccc2[nH]1,inactive
3,C=C(C)COc1ccc(-c2n[nH]c(C)c2-c2ccccc2OC)c(O)c1,inactive
4,COCCn1c(=O)c(-c2cc(F)cc(F)c2)nc2cnc(N3CCNCC3)nc21,390 nM (active)
5,CN1CCN(CC(=O)C23CC4CC(CC(C4)C2)C3)CC1,inactive
6,CCCCOc1ccc(Cl)cc1CSc1nncn1N,inactive
7,CC1(C)SC2c3ccccc3C(=O)N2[C@@H]1C(=O)NCc1ccco1 (some centres not stated),inactive
8,CCN(CC)S(=O)(=O)c1ccc2[nH]cc(C(=O)NCCc3ccccc3)c(=O)c2c1,inactive
9,O=C(c1cccc(F)c1)N1CCC2(CC1)CCN(c1ccccc1)CC2,inactive
10,O=C(CSc1nc(-c2ccco2)cc(C(F)(F)F)n1)N1CCc2ccccc2C1,inactive
11,COc1cc(C(=O)Nc2nccs2)cc(OC)c1OC,inactive
12,CCOc1cc(-c2nc3cc(C)ccn3c2NCC2CCCO2)ccc1O (configuration not stated),78 nM (active)
13,CC1CN(C(=O)CN2C(=O)NC(C)(c3ccccc3)C2=O)CC(C)O1 (configuration not stated),inactive
14,CCn1c(Cc2ccccc2)nnc1SCc1nc2ccccc2c(=O)[nH]1,inactive
15,C[C@]1(O)CC[C@H]2[C@H]3CC=C4N5CCN=C5CC[C@@]4(C)[C@H]3CC[C@@]21C,inactive
16,Cc1nc(NC(=O)CCC(=O)O)sc1C(=O)N(C)C,inactive
17,CC(C)C1Cc2c(sc3c2c(=O)n(-c2ccccc2)c2nncn32)CO1 (configuration not stated),inactive
18,CCn1c(Cc2ccccc2)nnc1SCC(=O)Nc1ccccc1,inactive
19,Clc1cccc(-c2nc3nc4ccccc4nc3n2Cc2ccco2)c1,150 nM (active)
20,Cc1ccc2c(CSc3nncs3)cc(=O)oc2c1,inactive
21,O=C(Cn1c(-c2ccccn2)nc2ccccc21)NCCN1CCOCC1,inactive
22,Cc1nc2cnc(N3CCNCC3)nc2n(CCc2ccccc2)c1=O,60 nM (active)

row,Compound,max dye-equivalent concentration
1,CCCCOc1ccc(C(C)(O)CCN2CCOCC2)cc1 (configuration not stated),inactive
2,Cc1ccc(S(=O)(=O)N(C)CC(=O)NC2CCCC2)cc1,inactive
3,CC(=O)OC(C(=O)NC1CCCCC1)c1ccccc1 (configuration not stated),inactive
4,CCOc1ccc(CN(Cc2ccco2)C(c2cccs2)c2nnnn2C(C)(C)C)cc1 (configuration not stated),inactive
5,COc1cccc(-c2nc(Nc3ccncc3)c3ccccc3n2)c1,inactive
6,CC(C)CCNC(=O)C1CCCN(S(=O)(=O)c2ccc(F)cc2)C1 (configuration not stated),inactive
7,CC1CCCC(NC(=O)CN2CCN(Cc3ccc(Cl)cc3)C2=O)C1C (configuration not stated),inactive
8,CCn1c2c(c3ccc(OC)cc31)CCCC2=O,11 nM (active)
9,Cc1noc(C)c1CSc1nnc2ccc3ccccc3n12,inactive
10,COc1ccc(S(=O)(=O)Nc2c(C)n(C)n(-c3ccccc3)c2=O)cc1,inactive
11,COc1cccc(NS(=O)(=O)c2ccc3[nH]cc(C(=O)NCCCOC(C)C)c(=O)c3c2)c1,inactive
12,Cn1c(=O)cc(OCCCC(=O)N2CCN(c3ccccn3)CC2)c2ccccc21,inactive
13,CCOc1cccc(-n2nnnc2-c2ccc(OC)cc2)c1,inactive
14,N#CC1=C(N)C(C#N)(C#N)[C@H](c2ccsc2)[C@H]2COCC=C12,17 nM (active)
15,Oc1ccccc1CNCc1ccccc1O,inactive
16,CC1(c2ccccc2Cl)NC(=O)N(CC(=O)NC(=O)NCc2ccco2)C1=O (configuration not stated),inactive
17,CCOc1nc(-c2ccc(OC)cc2)ccc1-c1noc(-c2cc(OC)c(OC)c(OC)c2)n1,81 nM (active)
18,c1cc(-n2cnnn2)ccc1NC1=NCCC1,inactive
19,CC(Cc1cccs1)NC(=O)NC1CCCCC1 (configuration not stated),inactive
20,CCCc1cc(=O)oc2c(C)c(O)c(CN3CCCCC3)cc12,8800 nM (active)
21,O=C(Nc1cc(N2CCOCC2)ncn1)NC1(C(F)(F)F)Oc2ccc(Cl)cc2O1 (configuration not stated),inactive
22,CC1CCc2c(sc3c2C2=NS(=O)(=O)CCN2C=N3)C1 (configuration not stated),29 nM (active)

row,Compound,max dye-equivalent concentration
1,Cc1cccn2c(=O)c3cc(C(=O)NCc4ccccn4)n(C)c3nc12,170 nM (active)
2,O=C(CSc1nnc(-c2cccnc2)n1Cc1ccco1)c1ccc(Cl)cc1,inactive
3,O=C(c1c(Cl)nc2sccn12)N1CCCc2ccccc21,inactive
4,CCCC(=O)Nc1ccc(Cl)c(NC(=O)c2ccc(Br)o2)c1,inactive
5,O=C(CC1Nc2ccccc2NC1=O)Nc1ccccc1 (configuration not stated),100 nM (active)
6,CC1Cc2cc(/C(O)=C3\C(=O)C(=O)N(CCN4CCOCC4)C3c3ccccc3F)ccc2O1 (configuration not stated),inactive
7,Cc1nnc(SCC(=O)NCc2cccs2)[nH]c1=O,inactive
8,Cn1cc(-c2nc3cncnc3n(-c3ccccc3)c2=O)c2ccccc21,inactive
9,COc1cccc(Oc2ccc(N)cc2)c1,inactive
10,CC(C)NC(=O)N1CC[C@@]2(CCCN(C(=O)c3cccc(F)c3)C2)C1,inactive
11,COc1ccccc1CNc1ncnc2ccc(-c3c(C)noc3C)cc12,inactive
12,CCc1c(C)sc(NC(=O)c2ccc(Br)o2)c1C(=O)OC,190 nM (active)
13,COc1ccc(Cn2cccc(NC(=O)Nc3ccc(C#N)cc3)c2=O)cc1,inactive
14,Cc1ccc2cc(C#N)c(SCC(=O)NCC3CCCO3)nc2c1C (configuration not stated),inactive
15,CCn1c(COc2cccc(OC)c2)nnc1SCC(=O)N1CCOCC1,inactive
16,COC(=O)N1CCC2(CCCN(c3ccncc3)C2)CC1,inactive
17,COc1ccccc1NC(=O)C1=C(C)Nc2ncnn2C1c1ccc(C)o1 (configuration not stated),inactive
18,Cc1cc(NC(=O)COC(=O)c2ccc(F)c(S(=O)(=O)N3CCOCC3)c2)no1,inactive
19,C=CCSC1=C(C#N)C(c2cc(Br)c(O)c(OC)c2)CC(=O)N1 (configuration not stated),inactive
20,CC1(C)Cc2ccccc2-c2nnc(-c3cccc(O)c3)n21,inactive
21,Cc1cccc(C)c1NC(=O)CCCSc1nnc(-c2ccco2)n1-c1ccccc1,inactive
22,CCOC(=O)N1CCN(C(=O)CN(C2CCCCC2)S(C)(=O)=O)CC1,inactive

row,Compound,max dye-equivalent concentration
1,CNC(=O)c1nnn(-c2ccccc2)c1C(=O)NC,inactive
2,Cc1nc2ccccc2cc1O,2500 nM (active)
3,Cc1cc(C(=O)COC(=O)CCCN2C(=O)c3ccccc3C2=O)c(C)n1C,inactive
4,CC(C)(C)n1nnnc1C(c1ccc2ncccc2c1)N1CCSCC1 (configuration not stated),inactive
5,CSCCC(NC(=O)C1CCC(C)CC1)C(=O)NCc1ccco1 (configuration not stated),inactive
6,O=C(c1ccc2c(c1)N(Cc1ccc(F)cc1)C(=O)CS2)N1CCOCC1,inactive
7,CC(Nc1nc(N2CCCC2)nc2ccccc12)c1ccccc1 (configuration not stated),170 nM (active)
8,CC(C)C(=O)N1c2ccccc2NC2=C(C(=O)CCC2)C1c1ccc(N(C)C)cc1 (configuration not stated),inactive
9,COc1ccc2c(c1)C(C)=CC(C)(C)N2C(=O)CNCc1ccc2c(c1)OCO2,inactive
10,COc1ccc(-c2ccnc(SCC(=O)N3CCOCC3)n2)cc1,100 nM (active)
11,Oc1cc2c(cc1O)CN(C(=S)NCCc1ccc(Cl)cc1)CCC2,inactive
12,Cc1ccnc(N2CCN(C(=O)CSc3nc4ccccc4nc3N3CCCCC3)CC2)c1,28 nM (active)
13,C=CCn1c(COc2ccccc2F)nnc1SCC(=O)N1CC(=O)Nc2ccccc21,inactive
14,Cc1ccccc1N1C(=O)C2ON(c3ccccc3)C(c3ccncc3)C2C1=O (configuration not stated),inactive
15,COc1cc(NC(=O)N2CCOCC2)cc(OC)c1,inactive
16,Nc1nc2c(ncn2[C@H]2CC[C@@H](CO)O2)c(=O)n1C(=O)c1ccccc1,inactive
17,COCCn1c(CN2CCC(Cc3ccccc3)CC2)nc2c1c(=O)n(C)c(=O)n2C,inactive
18,Clc1cccc(Cl)c1Cn1nnc(-c2cccs2)n1,inactive
19,CCn1c(SCC(=O)Nc2ccc3c(c2)OCCO3)nc2c(c1=O)SC(C)C2 (configuration not stated),inactive
20,CCOc1ccccc1C1C(C(=O)OC)=CN(C)C=C1C(=O)OC,13000 nM (active)
21,C#CCNc1nc(C(C)C)nc2c1nnn2Cc1ccccc1F,inactive
22,O=C(c1ccc2c(c1)C(=O)N(c1ccc(Cl)cc1)C2=O)N1CCN(c2ccccn2)CC1,inactive

row,Compound,max dye-equivalent concentration
1,O=C(Nc1c[nH]c(=O)[nH]c1=O)Oc1ccccc1,inactive
2,Cn1c(=O)c2c(nc(CN3CCOCC3)n2Cc2ccccc2)n(C)c1=O,inactive
3,Cc1nc(NCc2ccccc2)c(C(N)=O)c2c1COC(C)(C)C2,150 nM (active)
4,CCOC(=O)N1CCN(C(=O)C2CCN(S(C)(=O)=O)CC2)CC1,inactive
5,COc1ccccc1CNC(=O)C1CCN(S(C)(=O)=O)CC1,inactive
6,Cn1nnc(NC(=O)CSc2ncn[nH]2)n1,inactive
7,CCOc1c(N2CCCCC2)c(=O)c1=O,inactive
8,Cc1csc(NC(=O)CN2CCCCCC2)n1,inactive
9,CCCCCOC(=O)C1=C(C)Nc2nnnn2C1c1ccc(OC)c(OC)c1OC (configuration not stated),inactive
10,CC(C)NC(=O)CCCn1c(=S)[nH]c2cc3c(cc2c1=O)OCO3,inactive
11,CSCCC(Nc1nc2ccccc2s1)C(=O)O (configuration not stated),inactive
12,CC(C)NC(=O)N1CCCC2(CCN(C(=O)c3cccn3C)CC2)C1,inactive
13,COc1ccc(-c2nc(SCC(=O)N3CCOCC3)n[nH]2)cc1,inactive
14,CCOc1ccccc1Oc1cn[nH]c1-c1ccc(OC)cc1O,inactive
15,Cn1c(=O)c2c(nc(SCC(=O)Nc3ccccc3N3CCCCC3)n2C)n(C)c1=O,inactive
16,CCOC(=O)c1[nH]c2ccc(C)cc2c1N=C(C)N(C)C,29 nM (active)
17,COc1ccc(Br)c2c1C[C@H](C(=O)O)CC2,inactive
18,COc1ccccc1CNCc1cccs1,inactive
19,Cc1ccc(C)c(NC(=O)C2CCCN2C(=O)OC(C)(C)C)c1 (configuration not stated),inactive
